# ± gives the standard deviation of the averaged measurements. Over roughly 4,100 sequences, “relative kcat/Km (krel) vs genomic leader AAAGAU” has its median near 1.7; the highest 2% begin near 6.5. Only a selection was taken, and the highest values are over-represented in it overall.
# Molecular target: T1, E. coli RNase P holoenzyme (M1 P RNA + rnpA protein) (UniProt P0A7Y8)
# T1 sequence: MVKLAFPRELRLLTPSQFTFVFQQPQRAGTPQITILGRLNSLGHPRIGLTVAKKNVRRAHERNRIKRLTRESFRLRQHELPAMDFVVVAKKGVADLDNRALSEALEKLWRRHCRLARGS
# Experiment: relative kcat/Km (krel) vs genomic leader AAAGAU (relative (reference leader = 1)); higher = faster RNase P cleavage
# Method: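 HTS-Kin: a pool of ptRNA-Met (21C construct) with all 4096 combinations of 5' leader nucleotides N(-6) to N(-1) was processed in vitro by E. coli RNase P (P RNA + rnpA/C5 protein) under multiple-turnover conditions at 37 C, pH 8, 17.5 mM MgCl2. Residual substrate was Illumina-sequenced at several fractions reacted, and relative kcat/Km (krel) was computed by internal competition kinetics, calibrated to the genomic leader (AAAGAU = 1). The listed hexamer is the varied N(-6)..N(-1) leader (DNA letters), and it sits between a fixed 5' stem-loop flank (GCAUGCACGAAAGUGCGUGCUAUGAA) and the mature tRNA-Met starting GGCUACGUAGCUCAGUUGG. Two technical replicates are averaged.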
# [1] = fraction of substrate reacted: ~9-10% (9.79% repeat 1, 9.1% repeat 2)
# [2] = fraction of substrate reacted: ~13-16% (15.68% repeat 1, 13.17% repeat 2)
# [3] = fraction of substrate reacted: ~26-29% (28.66% repeat 1, 26.4% repeat 2)
Sequence,relative kcat/Km [1],relative kcat/Km [2],relative kcat/Km [3]
TTTTAT,4.55 ± 1.4,5.6 ± 0.89,8.5 ± 3.9
ATCTGT,–,1.3 ± 1.2,1.76 ± 1.5
ATTCTA,2.57 ± 2.1,2.17 ± 0.23,2.44 ± 0.73
TCCGCT,2.17 ± 0.033,2.55 ± 2,3.65 ± 1.5
GATCGA,2.37 ± 0.82,2.79 ± 1.2,4.26 ± 1.2
ATCTAT,3.93 ± 1.4,5.38 ± 1,7.98 ± 3.7
TTCCCA,2.74 ± 1.8,4.27 ± 0.3,4.97 ± 1.5
GTCGCT,2.09 ± 1.2,2.03 ± 0.41,3.35 ± 1
TCCTGA,3.23 ± 0.83,4.19 ± 0.42,6.6 ± 2.5
ATCCGT,–,–,2.3 ± 2.1
AAATCA,1.55 ± 0.36,1.42 ± 0.17,1.8 ± 0.46
CTTGGA,1.23 ± 1.1,1.2 ± 0.45,1.15 ± 0.8
AGCTAC,1.27 ± 0.29,3.3102 ± 0.0027,4.78 ± 1.9
CGTCAT,2.843 ± 0.013,4.98 ± 1.9,6.96 ± 3.1
GTGTCG,–,–,0.804 ± 0.49
CACACT,2.56 ± 0.39,3.16 ± 0.72,4.82 ± 1.5
CACAAC,3.95 ± 1.3,4.05 ± 0.63,6.36 ± 2.1
GACCGA,3.3 ± 0.89,4.27 ± 2.1,6.73 ± 2.8
TTGCAC,2.41 ± 1.3,2.27 ± 0.05,3.33 ± 0.78
TTCCTA,3.35 ± 1.2,4.53 ± 0.46,5.89 ± 2.4
AATCAC,2.09 ± 1.1,2.63 ± 0.078,4.12 ± 1.3
AGCACG,–,–,1.13 ± 0.11
CTTATT,2.42 ± 1,2.76 ± 0.34,3.73 ± 1.6
CCCGAA,2.83 ± 1.5,4.35 ± 1.8,6.76 ± 2.5
GTCTGT,–,–,2.58 ± 2
CTCAAA,4.31 ± 1.6,4.92 ± 1.4,8.02 ± 3.1

Sequence,relative kcat/Km [1],relative kcat/Km [2],relative kcat/Km [3]
CCCTAG,3.11 ± 1.7,2.55 ± 0.57,4.45 ± 1.2
AGCTTT,2.79 ± 1.2,2.71 ± 0.49,4.09 ± 1.6
CACCGA,3.39 ± 1.4,3.9 ± 0.93,6.22 ± 2.1
GACAAC,3.9 ± 0.94,3.84 ± 1.1,6.93 ± 3.1
TCCTGC,4.64 ± 1.6,5.78 ± 1.5,7.5 ± 3.9
CTTCAT,4.07 ± 1.5,4.78 ± 0.63,6.67 ± 2.6
TTCCGA,4.31 ± 1.2,6.28 ± 2,9.5 ± 4.6
GCCTAA,2.35 ± 0.18,3.94 ± 0.16,7.08 ± 2.8
ATCGGC,–,–,1.97 ± 1.5
TAACAG,–,1.33 ± 0.61,2.19 ± 0.52
CGGATT,–,–,0.799 ± 0.34
GTCCTT,3.67 ± 1,4.82 ± 0.56,7.02 ± 2.8
TCATAT,4.21 ± 1.4,5.49 ± 1,8.18 ± 3.4
CACTGA,2.94 ± 1.2,3.71 ± 0.65,5.8 ± 1.7
CTCTCA,3.31 ± 1.3,4.49 ± 0.63,5.72 ± 1.9
TGAGAC,2.71 ± 1.3,2.56 ± 0.093,4.48 ± 1.3
GCGGAG,–,–,0.583 ± 0.36
AGTAAG,–,1.26 ± 0.66,3.3 ± 0.62
ATCTCT,3.47 ± 1.2,4.36 ± 0.18,6.18 ± 2.7
TTTTGG,0.508 ± 0.012,–,0.844 ± 0.31
GGTTAT,0.926 ± 0.33,1.69 ± 0.19,2.83 ± 1.2
TCCGAG,2.34 ± 0.033,2.52 ± 1.4,5.01 ± 2.2
TTGCAA,1.54 ± 0.37,2.13 ± 0.72,2.92 ± 0.97
GGTTCA,1.01 ± 0.77,0.431 ± 0.36,1.26 ± 0.44
AGCTCA,2.57 ± 1.9,2.16 ± 0.53,3.13 ± 1.1
TTTTGT,–,–,2.01 ± 1.6

# Source: the supplement of paper PMC9433436
